# Assay outcomes as filed in PubChem.
# Most compounds without a hit are left out; they make up all but 21% or so of the library.
# NS1 inh: qHTS Assay for Inhibitors of Influenza NS1 Protein Function | Potency, µM (titrated, usually from 46.1 µM), without a hit: at the top dose activity, positive = more growth | 270,000 compounds, 0.4% hits; calls by dose curve; note: potency is the fitted concentration of half-maximal effect; actives are rising curves; nearly all actives have a fitted effect of over 50% in size
#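 OD600 was taken as the measure of yeast growth restored by compound in an NS1-expressing S. cerevisiae strain. Cells had been washed out of glucose medium and diluted 1:100 into galactose -URA medium, pH 6.0.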
# Pf growth 96h: Primary qHTS for delayed death inhibitors of the malarial parasite plastid, 96 hour incubation. 320,000 compounds, 6.9% hits. P. falciparum luciferase reporter growth, 96 h. Potency, µM (doses to about 28.7 µM), for the others: at the top dose activity change, negative = inhibition, most hits filed as inhibitors. AID 504834, 2011; note: potency is the fitted concentration of half-maximal effect; % is set by controls: 0 for no effect and ±100 for the full control effect
#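 Plates of compound plus infected erythrocytes (2% hematocrit, 0.05% parasitemia final) incubate 96 hours, 37 C, 5% CO2. Detection reagent added; reduced luminescence from the parasites' luciferase reporter flags inhibition.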
# SARS PLP yeast: qHTS of Yeast-based Assay for SARS-CoV PLP; S. cerevisiae expressing SARS-CoV PLpro, growth rescue; Potency, µM (doses to about 32.9 µM), inactives show top-dose activity, positive = growth rescue, actives largely listed as activators; 330,000 compounds, 0.19% hits; AID 485353, 2010; calls by dose curve; note: potency is the fitted concentration of half-maximal effect; 0% is about no effect; nearly all actives have a fitted effect of over 55% in size
# Shiga toxin inh: A qHTS for Small Molecule Inhibitors of Shiga Toxin | inhibition, % at 38.7 µM | AID 2315, 2010 | 290,000 compounds, 9.2% hits | Vero cells, Shiga toxin protein synthesis inhibition reporter; in the data active = inhibition mostly above about 28%, no sharp cut-off; inactive = mostly below about 43%; note: 0% is about no effect
# Pf growth 48h: Primary qHTS for delayed death inhibitors of the malarial parasite plastid, 48 hour incubation; P. falciparum luciferase growth in erythrocytes, 48 h; Potency, µM (highest dose often 28.7 µM), for inactives: at the top dose activity change, negative = inhibition, hits mostly inhibitors; 310,000 compounds, 5.9% hits; note: potency is the fitted concentration of half-maximal effect; % is set by controls: 0 for no effect and ±100 for the full control effect
#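 Luminescence readout; reporter = integrated firefly luciferase in P. falciparum. RBC culture at 2% hematocrit, 0.1% parasitemia final, 37 C/5% CO2; decreased signal taken as growth inhibition.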
# Cycloheximide cs: Cycloheximide Counterscreen for Small Molecule Inhibitors of Shiga Toxin | cell reporter, cycloheximide protein synthesis inhibition counterscreen | 300,000 compounds, 12% hits | AID 2314, 2010 | max response, %; in the data active = max response mostly above about 13%, no sharp cut-off; inactive = mostly below about 14%; note: read at 38.3 µM for the half of the compounds with a filed dose; 0% is about no effect
# Numbers without * were called inactive; i = inactive; u = inconclusive; x = no result shown. Unless noted, calls come from the whole dose curve; as a rule, active = well fitted inhibition curve with a large enough effect; inconclusive = small, poorly fitted or top-dose-only effect, or another doubt; inactive = no such curve, though single readings can be large or run the other way.
SMILES,NS1 inh,Pf growth 96h,SARS PLP yeast,Shiga toxin inh,Pf growth 48h,Cycloheximide cs
Cc1ccc(C(=O)O)c(C(=O)Nc2nc3ccccc3s2)c1,9.2%,33.9%,u,-2.2,x,2.4
COc1ccc2oc(=O)c(/C(C)=N/Nc3nc(-c4cc(C)ccc4C)cs3)cc2c1,13.7%,u,2.0%,-2.4,13.4%,2.1
N#Cc1cc2cc3c(cc2nc1SCC(=O)N1CCCC1)OCCO3,9.4%,-0.7%,0.9%,50.8*,63.1%,18.7
COc1cc(C#N)ccc1OCC(=O)NCc1cccs1,5.9%,21.9%,0.2%,52.8,133.6%,14.9*
Cc1nc2nc(NC(=O)c3ccco3)nn2c(C)c1Cl,10.9%,-17.8%,-1.0%,43.1*,117.0%,9.2
Cc1cc(-c2cn3ccccc3n2)c(C)n1-c1ccccc1,x,u,-6.5%,64.3*,-57.7%,48.1*
C=CCSc1ncnc2c1oc1nc3c(cc12)COC(C)(C)C3,1.2%,54.6%,0.2%,15.7,63.4%,14.9*
O=S1(=O)N=C(Nc2ccc(N3CCOCC3)cc2)c2ccccc21,2.0%,47.7%,6.1%,26.6,12.1%,-1.0
CN(CC1COc2ccccc2O1)C(=O)CSc1nncs1 (stereo not given),x,x,1.5%,x,x,x
O=C1CCc2cc(S(=O)(=O)N3CCC(C(=O)NCCC4=CCCCC4)CC3)ccc2N1,-4.9%,0.828µM*,-4.6%,1.0,x,-3.4
S=c1nc(NCCc2ccccc2Cl)c2ccccc2[nH]1,-3.2%,-7.3%,1.3%,30.9,-35.9%,26.2*
O=C1CC(N2CCN(c3ccc(C(=O)c4ccc(F)cc4)cc3)CC2)C(=O)N1 (stereo not given),-20.9%,x,-3.5%,31.2,30.7%,18.0*
CCCCC(=O)Nc1ccc(C(=O)NNC(=O)c2ccccc2Br)cc1,0.6%,7.6%,4.6%,11.2,38.1%,-1.1
COc1cc(OC)c(S(=O)(=O)Nc2ccccc2N2CCCCC2)cc1NC(C)=O,-2.9%,9.28µM*,2.6%,2.2,9.28µM*,-4.0
O=C(Oc1ccc(Nc2ncnc3ccccc23)cc1)c1cccnc1,1.4%,11.7µM*,-0.9%,37.3,3.3%,-2.6
COc1ccc(OC)c(N=C(N)N=C(N)N)c1,4.8%,u,0.7%,-21.9,-12.9%,0.8
CC(=O)Nc1ccc(C2=NNC(=Nc3cccc(S(=O)(=O)N(C)C)c3)SC2)cc1,15.8%,u,-0.4%,-8.5,u,-2.1
CC(C)c1ccc(NC(=O)COc2ccccc2)cc1,-26.6%,-5.7%,0.2%,62.3*,52.5%,48.6*
O=C(Nc1ccc(Cl)cc1)N1CCSc2ccccc21,-7.2%,u,-1.8%,27.3,u,34.5*
O=C(c1cc(S(=O)(=O)N2CCC3(CC2)OCCO3)ccc1F)N1CCCCC1,x,34.1%,-3.5%,1.9,-2.6%,9.8
COC(=O)c1c(C)[nH]c(C(=O)/C=C/c2ccccc2)c1C,2.5%,i,-8.5%,89.0*,149.0%,43.5*
Cc1cc(C)nc(NS(=O)(=O)c2ccc(CC(C)C)cc2)c1,u,0.0%,-0.9%,-3.5,u,5.7
Cc1ccc(C(=O)Nc2cccc(-c3ccc(N4CCOCC4)nn3)c2)cc1C,x,u,0.2%,x,u,x
Cc1ccc(NC(=O)CN2CCN(S(=O)(=O)c3cccs3)CC2)cc1S(=O)(=O)N(C)C,x,u,1.1%,31.1,u,-0.8
CSCC[C@H](NC(=O)C1=NN(c2c(F)c(F)cc(F)c2F)C(=O)CC1)c1nc2ccccc2[nH]1,5.9%,u,0.9%,-10.5,u,-3.3
SMILES,NS1 inh,Pf growth 96h,SARS PLP yeast,Shiga toxin inh,Pf growth 48h,Cycloheximide cs
Cc1ccc(C)c(S(=O)(=O)Nc2cc(SCC(=O)O)c(O)c3ccccc23)c1,-25.6%,20.7%,-22.5%,-1.5,u,13.7*
O=C(N/N=C/c1ccc([N+](=O)[O-])o1)C(=O)Nc1ccc(C(=O)O)cc1,-0.6%,2.33µM*,1.1%,1.6,2.33µM*,0.7
C=CCC(=O)NC1CC(C)(C)Cc2c1cnn2-c1ccc(C)cc1 (stereo not given),-11.8%,u,-0.1%,30.5,-6.7%,5.2
COc1ccc(N2CCN(C(=O)Cc3ccc(OC)c(OC)c3)CC2)cc1,2.2%,u,4.5%,5.6,-26.4%,1.6
CC(=O)Nc1ccc(NC(=O)/C(Cl)=C/c2ccccc2)cc1,-58.6%,21.4%,-7.3%,157.3*,55.0%,47.5*
O=C(NNC(=O)c1cc(Cl)ccc1[N+](=O)[O-])c1csc(N2CCOCC2)n1,x,62.5%,x,x,-17.1%,x
COc1ccc2[nH]c(=O)c(CN(Cc3ccc(C)cc3)Cc3nnnn3CC3CCCO3)cc2c1 (stereo not given),-17.8%,8.28µM*,1.0%,40.1*,u,40.3*
COc1ccc(N(CC(=O)NCCSC2CCCCC2)S(=O)(=O)c2ccccc2)cc1OC,7.8%,u,4.7%,20.1,13.1µM*,-1.4
O=C(CCC1N=C2c3ccccc3N=C(SCc3ccc(Cl)cc3)N2C1=O)NCc1ccco1 (stereo not given),6.6%,24.6%,3.1%,43.5,u,18.3
CCNC(=S)NNC(=O)C(c1ccccc1)c1ccccc1,7.0%,-33.3%,9.7%,-21.0,-9.7%,-1.1
Cc1nc2ccccc2n1C1CCN(CC(=O)NCc2ccc(F)cc2)CC1,-8.9%,5.86µM*,3.4%,-7.1,u,0.5
O=C1c2ccccc2C(=O)C1c1ccccn1,-4.7%,136.0%,-0.4%,33.7,102.8%,29.7*
Oc1cccc(-c2nc3ccc4ccccc4c3c3c2CCC3)c1,-146.7%,-11.2%,-43.6%,127.1*,x,59.0*
COc1ccc(/C=C/C(=O)c2ccncc2)c2ccccc12,-10.7%,21.9%,-22.7%,1.5,2.6%,7.2
CCCn1c(SCC(=O)NCCCN2CCCC2=O)nc2ccccc2c1=O,x,x,4.8%,x,x,x
O=C(/C=C/NCC(=O)c1ccccc1)c1ccc(Br)cc1,4.5%,u,-2.0%,45.4*,21.4%,12.6
Oc1ccc(Br)cc1Cn1nnc2ccccc21,-25.1%,-7.0%,-6.6%,-10.1,u,-2.2
Cc1ncc(CO)c(CNc2ccc(Oc3ccccc3)cc2)c1O,-5.3%,73.6%,-10.5%,-2.7,u,2.6
CCOC(=O)Cc1csc(NC(=O)c2cc(C)c(C)s2)n1,x,36.3%,-9.9%,x,28.6%,x
